Screens as filed in PubChem BioAssay.
DT40 TDP1 CPT: DT40-hTDP1 cell growth loss with CPT. chicken DT40 Tdp1-/-;hTDP1 cells + 20 nM CPT, ATP luminescence, 48 h. Potency, µM (titrated, usually from 46.2 µM), for the others: top-dose activity change, negative = growth inhibition, actives largely listed as inhibitors. 420,000 compounds, 12% hits. AID 686979; further: nearly all actives have a fitted effect of over 55% in size
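Chicken DT40 Tdp1-/- cells complemented with human TDP1, 400 cells/well, exposed to compounds plus 20 nM camptothecin for at least 48 h at 37 C; viability read as ATP content by CellTiter-Glo luminescence.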
HT1080 IDH1KD tx: HT-1080 IDH1 knockdown cell toxicity (counter line); 360,000 compounds, 2% hits; HT-1080 IDH1 knockdown viability, ATP luminescence, 48 h; AID 686971; Potency, µM (highest dose often 46.1 µM), without a hit: at the highest dose activity, negative = toxicity, hits mostly cytotoxic;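 further: 0% = DMSO wells and -100% = cell-free medium wells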
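Using the IDH1-knockdown HT-1080 line run in the same batch and compound series as the NT line, viability after 48 h at 37 °C was determined by CellTiter-Glo luminescence and expressed as % activity.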
DT40 TDP1 no CPT: qHTS for Inhibitors of human tyrosyl-DNA phosphodiesterase 1 (TDP1): qHTS in cells in absence of CPT | DT40 Tdp1-/- hTDP1 cells, no CPT, ATP luminescence, 48 h | Potency, µM (highest dose often 46.2 µM), for inactives: top-dose activity change, negative = growth inhibition, hits mostly inhibitors | 420,000 compounds, 15% hits | AID 686978, 2013; further: nearly all actives have a fitted effect of over 55% in size
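DT40 Tdp1-/-;hTDP1 cells, no CPT (DMSO vehicle only), 400 cells/well; compounds pin-transferred; ≥48 hr, 37 °C; CellTiter-Glo 30 min RT dark, luminescence read.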
KB-V1 MDR tox: kills drug-selected multidrug resistant KB-V1 cells. 400,000 compounds, 3.4% hits. KB-V1 MDR cells viability, CellTiter-Glo, 72 h. Potency, µM (highest dose often 46.1 µM), actives largely listed as cytotoxic; further: nearly all actives have a fitted effect of over 60% in size
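Cytotoxicity toward P-gp-expressing KB-V1 cells was determined as loss of CellTiter-Glo luminescence after 72 h at 37 degrees C. Compounds were tested in quantitative HTS format across a concentration range, with curves fitted to normalized data.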
KB-3-1 cytotox: kills parental KB-3-1 adenocarcinoma cells; Potency, µM (top dose mostly 46.1 µM), actives largely listed as cytotoxic; 400,000 compounds, 1.4% hits; AID 1347075; KB-3-1 viability, CellTiter-Glo ATP luminescence, 72 h; further: nearly all actives have a fitted effect of over 60% in size
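Parental KB-3-1 viability, qHTS format: 72 h compound exposure, 37 °C; CellTiter-Glo; media-only wells and DMSO plates as controls; concentration-effect fits on corrected data.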
HT1080NT lethal: kills 2HG-producing HT-1080-NT fibrosarcoma cells | HT-1080-NT fibrosarcoma viability, CellTiter-Glo ATP luminescence, 48 h | Potency, µM (top dose mostly 46.1 µM), for the others: at the top dose activity, negative = less viability, most hits filed as cytotoxic | 360,000 compounds, 1.6% hits | AID 686970;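 further: NT is the 2HG producing partner of a matched IDH1 knockdown line; 0% = DMSO-treated cells and -100% = media-only wells without cells; nearly all actives have a fitted effect of over 55% in size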
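HT-1080-NT; 750 cells/well; 5% FBS RPMI; 48 h compound, 37 degrees C; CellTiter-Glo luminescence; curve fitting and curve-class assignment.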
Starred values were filed as active, the others as inactive. Compounds with a hit are over-represented: about 19% of the library has one in this group of screens. The call rests on the fitted dose curve; in most records, active means well fitted curve in the direction sought with a large enough effect; inconclusive means small, poorly fitted or top-dose-only effect, or another doubt; inactive means no such curve, though single readings can be large; an effect the other way counts as inactive or inconclusive. Unless noted, on the % scale 0 is the no-effect control and ±100 the full control effect; potency means the concentration at half of the fitted maximal effect.

How did Nc1nnc2c(n1)CCCC2 do in these assays?
DT40 TDP1 CPT: 2%; HT1080 IDH1KD tx: 6%; DT40 TDP1 no CPT: -1%; KB-V1 MDR tox: inactive; KB-3-1 cytotox: inactive; HT1080NT lethal: -2%

Results for Cc1nc(-c2ccc(Cl)cc2)sc1CCNC(=O)c1cccs1 ?
DT40 TDP1 CPT: inconclusive; DT40 TDP1 no CPT: inconclusive; KB-V1 MDR tox: inactive; KB-3-1 cytotox: inactive

How did COc1ccc(Br)cc1S(=O)(=O)N1CCCC1 do in these assays?
DT40 TDP1 CPT: 9.2µM*; HT1080 IDH1KD tx: 1%; DT40 TDP1 no CPT: 8.2µM*; KB-V1 MDR tox: inactive; KB-3-1 cytotox: inactive; HT1080NT lethal: -5%

How did CCOC(=O)c1cnc2c(ccc3ccccc32)c1Cl do in these assays?
DT40 TDP1 CPT: 3%; HT1080 IDH1KD tx: 9%; DT40 TDP1 no CPT: -4%; KB-V1 MDR tox: inactive; KB-3-1 cytotox: inactive; HT1080NT lethal: 1%

What do the screens show for `CCOc1ccc2nc3cc(NCc4ccc(OC)cc4)ccc3c(N)c2c1`?
DT40 TDP1 CPT: 15µM*; HT1080 IDH1KD tx: inconclusive; DT40 TDP1 no CPT: 21µM*; KB-V1 MDR tox: inactive; KB-3-1 cytotox: inconclusive; HT1080NT lethal: inconclusive

What do the screens show for `CCn1c(=O)c2sccc2n2c(CCCC(=O)N3CCN(c4cc(Cl)ccc4C)CC3)nnc12`?
DT40 TDP1 CPT: 12µM*; DT40 TDP1 no CPT: 8.2µM*

How did Cc1ccnc(NC(=O)Cn2c(=O)oc3cc(S(=O)(=O)N4CCCC4)ccc32)c1 do in these assays?
DT40 TDP1 CPT: -2%; HT1080 IDH1KD tx: 8%; DT40 TDP1 no CPT: 1%; KB-V1 MDR tox: inactive; KB-3-1 cytotox: inactive; HT1080NT lethal: 10%

How did O=C(CN1C(=O)S/C(=C\c2ccc(Cl)cc2)C1=O)NC1C=CS(=O)(=O)C1 (configuration not stated) do in these assays?
DT40 TDP1 CPT: 5.2µM*; HT1080 IDH1KD tx: -9%; DT40 TDP1 no CPT: inconclusive; KB-V1 MDR tox: inactive; KB-3-1 cytotox: inactive; HT1080NT lethal: -1%

Results for COc1ccc(C(C(=O)Nc2ccc(F)cc2)N2CCN(c3cccc(C(F)(F)F)n3)CC2)cc1 (configuration not stated) ?
DT40 TDP1 CPT: inconclusive; HT1080 IDH1KD tx: -5%; DT40 TDP1 no CPT: inconclusive; KB-V1 MDR tox: inactive; KB-3-1 cytotox: inactive; HT1080NT lethal: -3%

Results for CCN(CC(=O)Nc1ccccc1-c1ccccc1)Cc1nc2ccccc2c(=O)[nH]1 ?
DT40 TDP1 CPT: 5.8µM*; HT1080 IDH1KD tx: 4.6µM*; DT40 TDP1 no CPT: 4.6µM*; KB-V1 MDR tox: inconclusive; KB-3-1 cytotox: 8.2µM*; HT1080NT lethal: 5.8µM*

Results for O=C(O)CSc1nc2sc3c(c2c(=O)n1-c1ccccc1)CCC3 ?
DT40 TDP1 CPT: 2%; HT1080 IDH1KD tx: -1%; DT40 TDP1 no CPT: -28%; KB-V1 MDR tox: inactive; KB-3-1 cytotox: inactive; HT1080NT lethal: -3%

What do the screens show for `CCCSc1nnc2[nH]c(=O)cc(C)n12`?
DT40 TDP1 CPT: 6%; DT40 TDP1 no CPT: -2%

What do the screens show for `CCN1C(=O)c2ccccc2S(=O)c2ccc(C(=O)N3CCN(c4ccccc4OC)CC3)cc21` (configuration not stated)?
DT40 TDP1 CPT: inconclusive; DT40 TDP1 no CPT: inconclusive; KB-V1 MDR tox: inactive; KB-3-1 cytotox: inactive

Results for COc1ccc(NC(=O)c2cncc(Br)c2)cc1S(=O)(=O)N1CCCCC1 ?
DT40 TDP1 CPT: inconclusive; HT1080 IDH1KD tx: -10%; DT40 TDP1 no CPT: 21µM*; KB-V1 MDR tox: inactive; KB-3-1 cytotox: inactive; HT1080NT lethal: -7%

How did Cc1noc(C)c1C(=O)N1CCC2(CCCN(c3ccccc3)C2)CC1 do in these assays?
DT40 TDP1 CPT: 5%; DT40 TDP1 no CPT: inconclusive

Results for CCCCCCn1cc(CN2CC(N(C)CC)CS2(=O)=O)nn1 (configuration not stated) ?
DT40 TDP1 CPT: 12%; HT1080 IDH1KD tx: 19%; DT40 TDP1 no CPT: -8%; KB-V1 MDR tox: inactive; KB-3-1 cytotox: inactive; HT1080NT lethal: 5%

What do the screens show for `CN(C)S(=O)(=O)n1cnc([C@@H]2[C@@H]3C(=O)OC[C@@H]3C[C@]23N=CN(Cc2ccccc2)C3=O)c1`?
DT40 TDP1 CPT: 3%; HT1080 IDH1KD tx: 16%; DT40 TDP1 no CPT: -9%; KB-V1 MDR tox: inactive; KB-3-1 cytotox: inactive; HT1080NT lethal: 11%

How did COc1nc(-c2ccccc2)cc(C(F)(F)F)n1 do in these assays?
DT40 TDP1 CPT: 0%; HT1080 IDH1KD tx: -16%; DT40 TDP1 no CPT: -14%; KB-V1 MDR tox: inactive; KB-3-1 cytotox: inactive; HT1080NT lethal: 1%

How did Oc1ccc2ccccc2c1CNc1ccc2ccccc2c1 do in these assays?
DT40 TDP1 CPT: -9%; HT1080 IDH1KD tx: 21µM*; DT40 TDP1 no CPT: inconclusive; KB-V1 MDR tox: inconclusive; KB-3-1 cytotox: inconclusive; HT1080NT lethal: inconclusive

How did Cc1ccnc2ccc3ccccc3c12 do in these assays?
DT40 TDP1 CPT: inconclusive; DT40 TDP1 no CPT: inconclusive; KB-V1 MDR tox: inactive; KB-3-1 cytotox: 8.2µM*

Results for CC1CCCN(CCCOc2ccc(Br)cc2Cl)C1 (configuration not stated) ?
DT40 TDP1 CPT: inconclusive; HT1080 IDH1KD tx: 21µM*; DT40 TDP1 no CPT: inconclusive; KB-V1 MDR tox: inconclusive; KB-3-1 cytotox: inactive; HT1080NT lethal: 16µM*

What do the screens show for `Cc1ccc(S(=O)(=O)N2CC(O)C[C@H]2C(=O)OCC(=O)Nc2ccc(N3CCCCC3)cc2)cc1C` (some centres not stated)?
DT40 TDP1 CPT: inconclusive; HT1080 IDH1KD tx: -6%; DT40 TDP1 no CPT: 18µM*; KB-V1 MDR tox: inactive; KB-3-1 cytotox: inactive; HT1080NT lethal: -8%

What do the screens show for `CN1CCN(C2CN(CCc3ccccc3)S(=O)(=O)C2)CC1` (configuration not stated)?
DT40 TDP1 CPT: -16%; HT1080 IDH1KD tx: 0%; DT40 TDP1 no CPT: -8%; KB-V1 MDR tox: inactive; KB-3-1 cytotox: inactive; HT1080NT lethal: -2%
